GLP-1R inv ag – qHTS of GLP-1 Receptor Inverse Agonists (Inhibition Mode). Glucagon-like peptide 1 receptor (Homo sapiens), P43220. HEK293 GLP-1R CRE-luciferase, luminescence, 24 h; GLP-1R form is constitutively active. Potency, µM (series often up to 38.3 µM), for the others: at the top dose activity change, negative = inhibition, actives largely listed as inhibitors. 410,000 compounds, 1.6% hits. AID 624417, 2012; also: % is scaled to controls: 0 for no effect and ±100 for the full control effect; nearly all actives have a fitted effect of over 55% in size
Target sequence (P43220 whole entry, looked up): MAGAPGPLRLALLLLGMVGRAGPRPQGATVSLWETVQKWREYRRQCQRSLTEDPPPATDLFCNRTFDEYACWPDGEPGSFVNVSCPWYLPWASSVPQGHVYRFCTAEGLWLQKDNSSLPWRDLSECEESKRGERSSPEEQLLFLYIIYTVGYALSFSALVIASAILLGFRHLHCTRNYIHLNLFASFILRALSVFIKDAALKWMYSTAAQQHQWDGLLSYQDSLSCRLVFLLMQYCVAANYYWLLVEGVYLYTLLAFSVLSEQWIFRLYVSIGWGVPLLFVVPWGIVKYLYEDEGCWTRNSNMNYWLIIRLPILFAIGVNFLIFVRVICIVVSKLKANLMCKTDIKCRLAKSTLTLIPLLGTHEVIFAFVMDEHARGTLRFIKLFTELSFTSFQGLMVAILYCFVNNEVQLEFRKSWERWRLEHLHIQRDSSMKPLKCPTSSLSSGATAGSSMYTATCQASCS
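Readout was luciferase luminescence, measured 12 min after detection reagent at room temperature. Beforehand, GLP-1R reporter HEK293 cells had sat 12 h, then received compounds for 24 hr at 37 deg C.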
GLP1R ag – qHTS of GLP-1 Receptor Agonists; Glucagon-like peptide 1 receptor (Homo sapiens), P43220; HEK293 GLP-1R CRE-luciferase, luminescence, 4-6 h; cells express a hypersensitive GLP-1R form; Potency, µM (highest dose often 45.6 µM), inactives show top-dose activation, most hits filed as activators; 380,000 compounds, 0.007% hits; also: % of control where 0% means no effect
BRCA1 expr up – qHTS Assay to Identify Small Molecule Activators of BRCA1 Expression; AID 624202, 2012; MCF7-BRCA1-FFLuc reporter, luminescence, 48 h; response scale: scaled: vehicle 0%, 10 µM genistein 100%; 380,000 compounds, 1.1% hits; Potency, µM (titrated, usually from 46.1 µM), for the others: at the top dose activation, most hits filed as activators; also: nearly all actives have a fitted effect of over 80% in size
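Activators of BRCA1 expression were detected as increased firefly luciferase luminescence in engineered MCF7 cells after 48 h compound incubation. Signals were scaled to genistein 10 microM as full activation.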
Mito fusion act – qHTS Assay for Small Molecule Inhibitors of Mitochondrial Division or Activators of Mitochondrial Fusion | S. cerevisiae fusion-defective mutant growth rescue, CellTiterGlo 48 h | Potency, µM (highest dose often 46.1 µM), inactives show top-dose growth rescue (activation), usual class: activators | 320,000 compounds, 0.23% hits | AID 485298, 2010; also: % of control where 0% means no effect; nearly all actives have a fitted effect of over 45% in size
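Read-out: ATP-based luminescence (CellTiterGlo, 10 min ambient) reporting growth of fusion-defective ts yeast after 48 hours at 37C on glycerol/ethanol YPEG medium in the presence of compound.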
HEK293 tox – qHTS of GLP-1 Receptor Inverse Agonists: Cytotox Screen. 410,000 compounds, 0.13% hits. HEK293 cAMP-luciferase reporter cells, luminescence, 24 h. Potency, µM (titrated, usually from 38.3 µM), for inactives: at the highest dose activity change, negative = inhibition, hits mostly inhibitors;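 also: loss of luciferase light is scored as toxicity; % is scaled to controls: 0 for no effect and ±100 for the full control effect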
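Quantitative HTS format, 1536 wells, 200 cells/uL seeded. Compounds: 23 nL, 24 h, 37 °C. Detection: luciferase reagent, luminescence at 12 min RT; decreased signal taken as cytotoxic.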
The depositor's hits bear a star; ? = inconclusive; · = no result shown. The list is not random: actives were taken first. Their share in the collection is about 2.8%. Calls follow the shape of the dose curve; as a rule, active = well fitted curve in the direction sought with a large enough effect; inconclusive = small, poorly fitted or top-dose-only effect, or another doubt; inactive = no such curve, though single readings can be large; an effect the other way counts as inactive or inconclusive. Potency is read from the fitted curve at half-maximal effect.

SMILES	GLP-1R inv ag	GLP1R ag	BRCA1 expr up	Mito fusion act	HEK293 tox
S=C(Nc1ccc(Cl)cc1)NC1CCCCC1	10µM*	12%	86%	-4%	?
COc1ccccc1CC(=O)NCc1csc(-c2cccs2)n1	17%	16%	11µM*	1%	7%
O=C(NCCc1ccccc1)c1c(O)c2ccccc2[nH]c1=O	-2%	-7%	?	-10%	-7%
CCCNC(=O)c1cc(Cl)c(NC(=O)C2=C(C)OCCS2)cc1OC	-19%	23%	39%	12%	-9%
Cc1ccc(-c2nnc(COC(=O)c3ccco3)o2)cc1	5%	-1%	3%	-4%	12%
COc1ccc(OC)c(S(=O)(=O)NCCCn2ccnc2)c1	11%	-6%	-3%	5%	3%
O=C(Nc1ccc(N2CCCCCC2)cc1)c1ccc[nH]1	?	19%	1.4µM*	27%	-25%
Fc1ccc(-n2cc(-c3ccccc3)c3c(NCCc4ccccc4)ncnc32)cc1	7.9µM*	·	·	·	3%
N/C(CCS(=O)(=O)c1ccc(Cl)cc1)=N\OC(=O)c1ccc(Cl)cc1	18%	-1%	5%	-10%	3%
Cc1cc(C)nc(SCc2csc(-c3ccccc3)n2)n1	-10%	1%	?	-2%	-16%
COc1ccc(C2=NN(C(=O)c3cccs3)C(c3ccc(OC)cc3)C2)cc1 (centres undefined)	?	1%	-3%	11µM*	1%
CC1Cc2nc(SCC(=O)NCC3CCCO3)n(-c3ccccc3)c(=O)c2S1 (centres undefined)	5%	-3%	7%	·	15%
CC[C@@H]1C(c2ccc(F)cc2)=NN(c2ccc(Br)cc2)[C@H]1C(=O)N1CCOC1=O	10µM*	4%	-28%	·	7%
O=C(Cn1ccc2cc(S(=O)(=O)N3CCCCC3)ccc21)NCc1cccc(Cl)c1	?	·	·	·	0%
Cc1cc(C)cc(NC(=O)C2CCCN(C(=O)c3cnn(-c4ccccc4)c3-n3cccc3)C2)c1 (centres undefined)	10µM*	·	-49%	·	-21%
Brc1ccc(-c2nc(-c3cccnc3)no2)o1	10%	4%	4µM*	7%	-1%
CC(C)CNC(=S)Nc1ccc(Oc2ccccc2)cc1	11µM*	7%	-62%	?	?
O=C(CSc1nnc(NC(=O)c2ccccc2F)s1)NCC1CCCO1 (centres undefined)	-2%	-21%	13µM*	1%	13%
CC(C)Cc1nnc(NC(=O)CC(C)c2ccccc2)s1 (centres undefined)	?	2%	2%	-11%	1%
O=C(O)CCCNC(=O)/C=C/c1ccco1	13%	0%	-34%	-3%	-1%
COc1ccc(S(=O)(=O)N2CCN(C(=O)C3CC3)CC2)cc1	6%	0%	-1%	?	-5%
Cc1ccc(NC(=S)Nc2ccccn2)c(C)c1	?	10%	12%	2%	5µM*
O=C(/C=C/c1ccc(Br)cc1)NCc1cccs1	10%	0%	81%	?	9%
CCC(OC(=O)c1nsc(Cl)c1Cl)C(=O)NCc1ccco1 (centres undefined)	-1%	-11%	23%	3%	-1%
CC(=O)NS(=O)(=O)c1ccc(NC(=S)NC(=O)COc2ccccc2C)cc1	21%	-3%	-82%	0%	28%
CCN(Cc1ccccc1)C(=O)c1oc2ccc(S(=O)(=O)N3CCOCC3)cc2c1C	?	31%	-38%	10µM*	9%
O=C(NCCc1ccccn1)c1cc2ccccc2o1	1%	12%	10µM*	-3%	1%
